# Results reported in PubChem BioAssay.
# Active and inactive are the calls of the source.
# Assays:
# Albumin (Bos taurus) = Albumin (Bos taurus) (UniProt P02769); assay: compounds binding labelled BSA control protein – biochemical, small-molecule microarray, Alexa647 label, 635/667 nm fluorescence, artefact control for SMM control protein annotation, profiling panel (AID 1118); conditions: BSA-A647 binding, fluorescence 635 nm, higher = more signal;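 further: score merges 667 nm emission intensity and signal-to-noise per printed compound spot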
# Sequence of Albumin (Bos taurus) (P02769 whole entry, looked up): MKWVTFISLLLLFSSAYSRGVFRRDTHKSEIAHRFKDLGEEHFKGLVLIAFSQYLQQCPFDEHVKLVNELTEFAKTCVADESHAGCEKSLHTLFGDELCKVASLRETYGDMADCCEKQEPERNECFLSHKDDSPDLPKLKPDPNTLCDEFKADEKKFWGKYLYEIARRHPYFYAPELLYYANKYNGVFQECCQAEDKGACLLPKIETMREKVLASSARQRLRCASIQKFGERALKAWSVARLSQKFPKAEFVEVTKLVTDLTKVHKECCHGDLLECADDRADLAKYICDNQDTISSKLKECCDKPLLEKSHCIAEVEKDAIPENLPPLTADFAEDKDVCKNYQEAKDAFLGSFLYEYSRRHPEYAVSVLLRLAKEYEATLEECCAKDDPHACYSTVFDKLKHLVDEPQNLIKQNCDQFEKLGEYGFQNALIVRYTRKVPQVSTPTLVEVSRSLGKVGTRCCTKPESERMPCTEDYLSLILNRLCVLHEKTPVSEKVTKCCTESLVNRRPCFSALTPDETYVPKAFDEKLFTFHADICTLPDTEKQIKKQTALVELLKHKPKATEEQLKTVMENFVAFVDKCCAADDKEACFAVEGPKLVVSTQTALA
# [1] = probe aXIP binding to arrayed compounds – biochemical, NeuroSMM set, 635/667 nm fluorescence, primary screen (AID 1119); conditions: small-molecule microarray, higher = more signal, called active from +8 up or from −8 down;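 further: probe is the protein aXip251-270 applied at 1 µg/mL to compound-printed slides; binding of probe to printed compounds measured as 667 nm fluorescence plus signal to noise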
# [2] = probe aNOTCH3 binding on compound microarray – biochemical, small-molecule microarray, 635/667 nm fluorescence, primary screen (AID 1120); conditions: higher = more signal;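 further: probe is a biotin-tagged antibody raised against NOTCH3 rather than NOTCH3 protein; score merges spot fluorescence near 667 nm with spot signal to noise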
# [3] = probe aNOTCH2 binding on compound microarray – biochemical, small-molecule microarray, 635/667 nm fluorescence, primary screen (AID 1121); conditions: higher = more signal;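 further: score merges feature fluorescence read at 667 nm with its signal to noise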
# [4] = target: Carbonic anhydrase 2 (Homo sapiens) (UniProt P00918); assay: compounds binding carbonic anhydrase 2 – biochemical, small-molecule microarray, Alexa647-labelled CAII, profiling panel (AID 1122); conditions: CAII-A647 binding fluorescence, higher = more signal
# [5] = COS7 lysate on small-molecule microarray, probe aHis, 635 nm (AID 1123); conditions: COS7 cell lysate, fluorescence, higher = more signal;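 further: z-score combines 667nm fluorescence intensity with signal-to-noise per printed compound spot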
# [6] = probe aLAP1 signal on lysate-treated microarray – cell lysate, small-molecule microarray, COS7 lysate, primary screen (AID 1124); conditions: probe aLAP1, fluorescence, higher = more signal;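 further: lysate comes from COS7 cells expressing LAP1 and is applied at 0.3 µg/mL; score merges spot fluorescence near 667 nm with signal-to-noise over triplicate slides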
# Sam68 (KHDRBS1) = assay: compounds binding KHDRBS1 protein – biochemical, small-molecule microarray, 635 nm fluorescence, primary screen (AID 1125); conditions: higher = more signal;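 further: score merges 667 nm channel intensity with signal to noise over triplicate slides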
# [7] = test system: Chordin-like protein 2 (CHRDL2); assay: compounds binding chordin-like 2 – biochemical, small-molecule microarray, 635 nm fluorescence, primary screen (AID 1126); conditions: fluorescence 635 nm, higher = more signal;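 further: printed compound slides probed with Chrdl2 protein at 4 µg/mL for 1 h at 4 C; score merges 667 nm emission intensity with signal to noise over three replicate slides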
# [8] = target: Concanavalin-A (Canavalia ensiformis) (UniProt P02866); assay: compounds binding concanavalin A lectin – biochemical, small-molecule microarray, Alexa647 label, 635 nm, artefact control for SMM control protein annotation, primary screen (AID 1127); conditions: ConA-A647 binding fluorescence, higher = more signal;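 further: z combines 667 nm emission intensity with signal-to-noise across three replicate slides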
# Sequence of Concanavalin-A (Canavalia ensiformis) (P02866 whole entry, looked up): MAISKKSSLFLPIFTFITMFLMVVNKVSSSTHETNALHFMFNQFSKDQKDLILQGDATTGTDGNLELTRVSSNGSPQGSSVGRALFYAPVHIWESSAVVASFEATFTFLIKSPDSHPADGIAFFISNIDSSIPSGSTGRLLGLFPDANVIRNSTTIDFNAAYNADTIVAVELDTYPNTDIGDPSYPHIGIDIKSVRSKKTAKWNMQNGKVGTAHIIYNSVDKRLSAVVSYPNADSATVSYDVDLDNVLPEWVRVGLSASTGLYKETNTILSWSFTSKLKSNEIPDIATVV
# [9] = compounds binding Alexa647 anti-His antibody – biochemical, small-molecule microarray, 635 nm fluorescence, artefact control for SMM control protein annotation, primary screen (AID 1128); conditions: higher = more signal;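 further: score merges feature fluorescence with signal-to-noise for each printed compound spot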
# [10] = test system: Human papillomavirus type 1a E7 protein (residues 1-88); assay: HPV1a E7 small-molecule binders, primary screen, biochemical, small-molecule microarray, residues 1-88, 635 nm (AID 1129); conditions: small-molecule microarray binding, fluorescence 635 nm; higher = more signal
# [11] = target: Focal adhesion kinase 1 (Homo sapiens) (UniProt Q05397); assay: PTK2 protein binding on printed compound slides – biochemical, small-molecule microarray, 635/667 nm fluorescence, BSA, DTT, primary screen (AID 1130); conditions: 635 nm fluorescence, higher = more signal;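 further: composite of spot emission at 667 nm and signal to noise over triplicate slides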
# Sequence of Focal adhesion kinase 1 (Homo sapiens) (Q05397 whole entry, looked up): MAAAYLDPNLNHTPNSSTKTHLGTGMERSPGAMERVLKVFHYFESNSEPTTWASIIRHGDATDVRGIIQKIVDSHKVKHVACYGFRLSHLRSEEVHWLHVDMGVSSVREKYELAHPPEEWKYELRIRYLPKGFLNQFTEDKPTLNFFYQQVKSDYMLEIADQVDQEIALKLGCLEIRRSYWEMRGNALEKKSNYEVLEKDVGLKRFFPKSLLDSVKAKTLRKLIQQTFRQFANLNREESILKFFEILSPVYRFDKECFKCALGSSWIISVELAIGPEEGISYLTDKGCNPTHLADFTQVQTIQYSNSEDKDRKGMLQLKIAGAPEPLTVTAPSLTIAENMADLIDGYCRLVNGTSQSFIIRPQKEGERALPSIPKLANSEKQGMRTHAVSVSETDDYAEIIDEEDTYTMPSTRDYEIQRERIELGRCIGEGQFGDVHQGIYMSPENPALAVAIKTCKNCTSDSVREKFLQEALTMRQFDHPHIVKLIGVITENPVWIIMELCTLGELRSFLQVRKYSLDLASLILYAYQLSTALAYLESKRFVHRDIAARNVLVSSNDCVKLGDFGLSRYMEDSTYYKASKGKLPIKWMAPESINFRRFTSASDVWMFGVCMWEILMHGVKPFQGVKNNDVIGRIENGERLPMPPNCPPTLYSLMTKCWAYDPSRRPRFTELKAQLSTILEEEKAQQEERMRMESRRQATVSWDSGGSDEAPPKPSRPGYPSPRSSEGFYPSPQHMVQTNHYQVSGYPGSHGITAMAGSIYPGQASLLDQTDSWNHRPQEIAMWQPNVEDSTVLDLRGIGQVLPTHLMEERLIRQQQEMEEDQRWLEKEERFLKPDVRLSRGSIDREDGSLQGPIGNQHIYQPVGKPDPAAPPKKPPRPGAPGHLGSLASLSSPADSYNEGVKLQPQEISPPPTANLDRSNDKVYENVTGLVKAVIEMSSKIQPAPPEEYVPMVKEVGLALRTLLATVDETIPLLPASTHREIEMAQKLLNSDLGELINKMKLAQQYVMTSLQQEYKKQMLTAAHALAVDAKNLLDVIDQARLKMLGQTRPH
# [12] = test system: Fibrinogen (Alexa647-labelled); assay: Alexa647-fibrinogen binding to printed small molecules – biochemical, small-molecule microarray, 635/667 nm fluorescence, artefact control for SMM control-protein annotation, profiling panel (AID 1131); conditions: fibrinogen-A647 binding fluorescence, higher = more signal;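 further: z-score merges 667 nm fluorescence with per-spot signal-to-noise over triplicate slides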
# [13] = target: Follistatin (Homo sapiens) (UniProt P19883); assay: FST protein binding to printed compounds – biochemical, small-molecule microarray, 635/667 nm fluorescence, primary screen (AID 1132); conditions: 635 nm fluorescence, higher = more signal
# Sequence of Follistatin (Homo sapiens) (P19883 whole entry, looked up): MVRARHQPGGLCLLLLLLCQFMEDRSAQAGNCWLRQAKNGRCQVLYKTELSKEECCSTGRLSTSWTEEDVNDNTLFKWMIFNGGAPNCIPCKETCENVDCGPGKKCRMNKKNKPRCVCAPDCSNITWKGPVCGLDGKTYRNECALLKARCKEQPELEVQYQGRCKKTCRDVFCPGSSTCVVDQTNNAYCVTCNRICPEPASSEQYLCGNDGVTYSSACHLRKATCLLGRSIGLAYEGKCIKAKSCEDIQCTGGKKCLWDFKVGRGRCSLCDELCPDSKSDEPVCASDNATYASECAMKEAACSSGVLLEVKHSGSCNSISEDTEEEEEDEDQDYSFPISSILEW
# [14] = target: Fibroblast growth factor 2 (Homo sapiens) (UniProt P09038); assay: basic fibroblast growth factor binding to printed compounds – biochemical, small-molecule microarray, 635/667 nm fluorescence, primary screen (AID 1133); conditions: FGF2, fluorescence 635/667, higher = more signal
# Sequence of Fibroblast growth factor 2 (Homo sapiens) (P09038 whole entry, looked up): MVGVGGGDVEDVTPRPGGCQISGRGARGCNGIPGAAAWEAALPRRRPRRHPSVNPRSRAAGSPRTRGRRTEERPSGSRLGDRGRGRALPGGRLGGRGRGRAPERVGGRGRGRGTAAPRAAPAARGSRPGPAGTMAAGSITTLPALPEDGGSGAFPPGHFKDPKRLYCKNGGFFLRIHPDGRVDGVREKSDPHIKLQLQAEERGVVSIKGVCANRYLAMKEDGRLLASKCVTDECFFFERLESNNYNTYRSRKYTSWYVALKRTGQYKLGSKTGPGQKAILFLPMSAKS
# [15] = JC-1 mitochondrial potential readout, lung cancer cells – cell-based, A549, JC-1 fluorescence, basal, 24 h, 100 nL, profiling panel (AID 1138); conditions: higher = more signal;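 further: A549 lung adenocarcinoma cells under basal conditions with no added stimulus; test concentration not given here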
# Lefty1 = Lefty1 protein binding to printed compounds – biochemical, small-molecule microarray, 635/667 nm fluorescence, primary screen (AID 1139); conditions: fluorescence 635/667, higher = more signal
# [16] = test system: wheat germ agglutinin (Triticum aestivum), Alexa647-labelled; assay: Alexa647-WGA lectin binding to printed small molecules – biochemical, small-molecule microarray, 635/667 nm fluorescence, artefact control for SMM control-protein annotation, profiling panel (AID 1140); conditions: WGA-A647 binding, 635 nm fluorescence, higher = more signal;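 further: score merges 667 nm feature emission with signal to noise over triplicate slides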
# [17] = target: Luciferin 4-monooxygenase (Photinus pyralis) (UniProt P08659); assay: inhibition of purified Photinus pyralis luciferase – biochemical, luminescence, purified enzyme, 2006 set, primary screen (AID 1141); conditions: purified firefly luciferase, SteadyGlo luminescence, 30 min; higher = more signal, called active from +8 up or from −8 down;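 further: cell-free assay with purified firefly luciferase at 100 ng per well in PBS; test concentration not given here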
# Sequence of Luciferin 4-monooxygenase (Photinus pyralis) (P08659 whole entry, looked up): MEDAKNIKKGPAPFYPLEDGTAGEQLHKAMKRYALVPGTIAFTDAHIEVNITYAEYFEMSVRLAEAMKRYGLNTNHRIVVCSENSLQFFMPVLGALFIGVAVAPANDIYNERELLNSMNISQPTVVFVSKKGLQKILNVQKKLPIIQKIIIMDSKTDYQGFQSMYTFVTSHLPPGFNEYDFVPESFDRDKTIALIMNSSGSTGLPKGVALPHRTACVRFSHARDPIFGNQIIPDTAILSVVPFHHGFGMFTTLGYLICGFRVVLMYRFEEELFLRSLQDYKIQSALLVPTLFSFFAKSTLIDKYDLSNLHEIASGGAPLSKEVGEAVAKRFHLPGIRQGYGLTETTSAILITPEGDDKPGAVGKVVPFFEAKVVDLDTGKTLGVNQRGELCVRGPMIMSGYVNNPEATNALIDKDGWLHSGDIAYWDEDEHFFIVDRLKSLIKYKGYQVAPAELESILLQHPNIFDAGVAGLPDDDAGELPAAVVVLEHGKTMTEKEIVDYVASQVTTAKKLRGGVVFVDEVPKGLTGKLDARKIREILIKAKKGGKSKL
Compound,composite z-score (Albumin (Bos taurus)),composite Z-score [1],composite z-score [2],composite z-score [3],composite z-score [4],composite z-score [5],composite z-score [6],composite z-score (Sam68 (KHDRBS1)),composite z-score [7],composite z-score [8],composite z-score [9],composite z-score [10],composite z-score [11],composite z-score [12],composite z-score [13],composite z-score [14],z-score [15],composite z-score (Lefty1),composite z-score [16],z-score [17]
C#CCN(Cc1ccccc1Br)[C@H](/C=C/c1ccccc1)[C@@H](O)Cc1ccccc1,-0.33,0.258 (inactive),-0.226,-0.167,-0.128,0.222,0.163,0.446,0.129,-1.01,0.244,-0.548,-0.082,-1.24,-1.25,-1.23,0.921,-0.62,-0.351,-0.629 (inactive)
CN(C)C(=O)[C@]1(CCC(=O)OC(C)(C)C)N=C(c2ccc(OCCCO)cc2)O[C@@H]1c1ccccc1CN=[N+]=[N-],1.01,-0.579 (inactive),0.0749,-0.0037,0.673,3.17,1.15,1.34,-1.24,1.12,1.31,1.21,0.706,0.961,1.25,-0.0399,1.03,0.0183,1.42,-0.703 (inactive)
COc1ccc(C#Cc2ccc3c(c2)[C@]2(C(=O)N3)[C@H](c3ccc(O)cc3)N3[C@H](c4ccccc4)[C@H](c4ccccc4)OC(=O)[C@H]3[C@@H]2C(=O)Nc2nc3ccccc3s2)cc1,0.67,0.276 (inactive),-0.014,0.117,0.61,2.47,0.98,1.29,0.428,1.08,0.269,1.25,0.359,0.983,1.29,0.964,-2.1,0.882,0.768,-1.28 (inactive)
O=C(NCCN1CCOCC1)[C@@H]1c2ccccc2C(=O)N(C2Cc3ccccc3C2)[C@H]1c1ccc(CO)cc1,0.268,-0.27 (inactive),-0.223,0.0129,0.498,0.866,1.77,1.01,-0.419,0.466,3.03,1.08,0.306,0.739,-0.506,0.082,2.55,-0.724,-0.0583,-1.16 (inactive)
COc1ccc(CCNC(=O)[C@@]2(Sc3ccc(C)cc3)CC(=O)N(Cc3ccccc3C(F)(F)F)[C@@H]2c2ccc(CO)cc2I)cc1,0.589,-0.0511 (inactive),-0.357,0.102,0.759,2.09,-0.0867,-0.3,-0.865,-0.71,2.42,0.0953,-0.326,0.685,-0.706,-0.512,1.56,-1.63,0.827,-0.555 (inactive)
COc1ccc([Si](C)(C)[C@@H]2[C@@H](CC(=O)N(CCO)Cc3ccccc3)O[C@]3(C(=O)N(Cc4cccc(N5CCCCC5=O)c4)c4ccccc43)[C@H]2C)cc1,0.11,0.42 (inactive),-0.22,-0.131,0.52,1.86,-0.104,0.646,0.905,1.03,0.112,0.869,0.518,-0.451,1.15,0.361,-0.171,1.46,0.349,0.151 (inactive)
CCOC(=O)C[C@H]1[C@H](OC(=O)Cc2ccc3c(c2)OCO3)[C@@H](NC(=O)c2ccc3ccccc3n2)c2cc(OCCCO)ccc2N1C(=O)c1ccc2ccccc2n1,0.208,-0.0069 (inactive),-0.0646,-0.135,0.371,0.986,0.171,0.796,0.0741,1.07,0.267,0.496,0.629,0.913,0.497,0.13,3.18,0.37,0.754,-1.83 (inactive)
COc1ccc([Si](C)(C)[C@H]2[C@H](CC(=O)N3CCC[C@H]3CO)O[C@@]3(C(=O)N(Cc4ccc(N5CCOC5=O)cc4)c4ccccc43)[C@@H]2C)cc1,-0.195,-0.0549 (inactive),0.336,-0.075,0.364,1.89,0.145,1.34,0.731,0.618,2.43,1.18,0.395,0.692,1.34,1.56,2.59,1.16,0.697,0.31 (inactive)
CC(C)[Si]1(C(C)C)OCc2cc(C3CC3)nc(-c3ccc(Oc4ccccc4)cc3)c21,-0.808,-0.26 (inactive),-0.177,-0.108,-0.204,0.0215,-0.238,-0.459,-0.368,-0.725,-0.33,-1.1,-0.0826,-0.753,-0.538,-0.206,0.546,-0.365,-0.596,-0.311 (inactive)
COc1ccc(CCNC(=O)[C@@]2(Cc3ccccc3I)c3ccccc3C(=O)N(C3CCCCC3)[C@H]2c2ccc(CO)cc2)cc1,0.471,-0.0065 (inactive),-0.0647,-0.162,0.218,1.5,-0.167,0.621,-0.718,0.969,0.362,0.839,0.22,0.434,0.341,-0.199,0.348,0.106,0.177,1.18 (inactive)
Cn1cccc1C(O)C1C=CC2C(=O)N(c3ccccc3)C(=O)C2N1Nc1ccccc1 (stereo not given),0.857,0.581 (inactive),0.346,0.2,0.805,2.37,0.461,1.3,0.352,1.19,0.933,1.23,0.848,0.954,1.29,0.984,0.569,0.475,0.557,-0.589 (inactive)
